Data published in the supplement of paper PMC6555819.

Test system: PPARa:RXRa (NR concentration 270 nM, RXRa partner concentration 90 nM)
Assay: PBM binding z-score (relative to random genomic background probes); higher = stronger binding; sequences stand for … in GC…GCGATTGACAGCGTAGAATGAAGG
Outline: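 The probes on custom Agilent 4×180K protein-binding microarrays were double-stranded, with 34-nt variable regions bearing direct-repeat seeds, single-nucleotide variants, half-site ablations and random human genomic background sequences. Incubation lasted 1 h with ligand-free nuclear receptor dimers in PBS pH 7.4, 2% milk, 0.02% Triton X-100, 1 mM DTT, 0.2 mg/mL BSA and 0.4 mg/ml salmon testes DNA. Antibodies against each partner (one per run) detected bound dimers, and fluorescence scans were regression-normalized. Binding z-scores take the random background probes as reference.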

Row | Sequence | PBM binding z-score
1 | ATCGAAAGGTCGAAGGTGAGTATACCCACCCGAA | 4.67
2 | TCTTGTAGATCAATAGAGGTTACGAAAGTGCGCT | 2.12
3 | TCTTGTTGATCAAGCAGGTTAAGAAAGCCTGAGT | 0.497
4 | CGTCCTAGGTCAAGGTCAGTGAAAGAGACTCGAA | 4.87
5 | GGAACGAGTGCAAAGTTGATAGCATCTGTCGACG | 1.8
6 | TCTAGTTGGTCTCGGAGGTCACACACGACGGGTA | 3.52
7 | CTAACTAGGTCAGAACAGGACAGTGAAGGATGAT | 3.16
8 | TCTTGTAGATCAACAGGAGTTTAAGAAAGATCGA | 0.604
9 | CGTCCACGGTCAATGCTAGGTCAGTGAAAGCATT | 0.778
10 | CCTTACGGGTCACTGACAGGTTAAAGCATTTGGA | 5.05
11 | CCTAGTTGGTCAGGAGGTAACACACCGGATATGA | 0.433
12 | ATAACGAGGGCAATGAGTTGATAGCACGGGTGGC | 1.23
13 | GCGACTGGGGCATAGCAGGTTACCATAAGGTTGG | 1.2
14 | TTACCAAGCTGAGCTGAGGTCGTTGATCCAACTC | 0.413
15 | CGGCCAAGGTCAGAGAGGTCAGTGAATGCCGAGT | 4.79
16 | GGGACTGGGGCAAAGCAGGTTACCATAAGGTTGG | 2.6
17 | TCAGACAAGTGAAGGTAACTCAGGTACGCAGTCG | 0.902
18 | GCTTGTAGATCACGGTTAAGAAAGACTAAGCTAA | -0.169
19 | GTTAGTTGGTCAGTAAAAGGTCACACACCGGTCG | 4.6
20 | TCATATAGGTAAACAGGTGAAAGTTCGTAAGTTA | 4.15

Row | Sequence | PBM binding z-score
21 | ACTAGTTGGTCAGGTGAGGTCACACACAATTCGG | 3.83
22 | ATCGAAAGGTCGAAGGTGAGAATACCCACCCGAA | 4.73
23 | TCTTCTAGATCAAAGGTTAAGAAAGCCGAAGCCT | 4.9
24 | CCTTACGGGTCACGATGTTATAGCACGACGAGCG | 5.51
25 | GGAATGAGGGCAAAGTTGATAGCATCTGTCGACG | 4.51
26 | TCATATAGGTAATACAGGTGACAGTCGGCATCTA | 1.77
27 | CCTATTAGTTGACCATAAAGGCAACCGAAGCTCG | -0.0568
28 | ATCTCTAGGTAAAGTTCCGTGAAAGATCGATAGA | 0.649
29 | CATCGGAGGACAACAGGAGGTCAGAGCTGCCAGA | 2.39
30 | CGTCAAAGTCCAACTAAGGTAACGTAAAGCACGC | 0.088
31 | TTGCCTAGGTCATTCAGGGGCCAGTATAGAAAGC | 3.51
32 | ATCTCTAGGTAAAGATAGTTCAGCGAATGCAAAT | 0.777
33 | ATCTCTAGGTAAGACTCAGTTCAGTGAAGAACGC | 0.0408
34 | AAACCAAGGTGATCGTGAGGTCGTTGATACTAAC | 1.54
35 | GTACCAAGGTGAATAGATCGTTGATGAGTAGGCG | 0.852
36 | CCTCGGAGGACAACAGGAGCTCAGAGCTGCCAGA | -0.767
37 | CAAGCTAGGTCACAGAGGTCAAAGTCCGTGCGTA | 5.99
38 | ACTTTTAGTTGACTTAGGGCAACCGATACGACGC | 0.361
39 | TCTATTAGTTGAAGGGTAACCGACGAGTCCGTTT | 1.35
